Source: PubChem BioAssay (National Center for Advancing Translational Sciences (NCATS))
Rows were chosen to be rich in hits. Some 8.9% of all compounds tested hit in one or more screens of this group.
KB-V1 MDR tox: kills drug-selected multidrug resistant KB-V1 cells; KB-V1 MDR cells viability, CellTiter-Glo, 72 h; Potency, µM (highest dose often 46.1 µM), most hits filed as cytotoxic; 400,000 compounds, 3.4% hits; further: potency means the concentration at half of the fitted maximal effect; on the % scale 0 is the no-effect control and ±100 the full control effect; nearly all actives have a fitted effect of over 60% in size
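Drug-selected KB-V1 cells, grown in DMEM lacking phenol red with 10% FBS, receive compound titrations; after three days at 37 degrees C, surviving cell ATP is quantified by CellTiter-Glo luminescence and responses normalized and curve-fitted.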
DRD3 agonist: D3 dopamine receptor (human) agonism | P35462 | D3R DiscoveRx beta-arrestin cells, luminescence, 90 min | max activation, % | AID 652048 | 410,000 compounds, 0.58% hits; in the data active means max activation above about 30%; further: 0% is about no effect
Target sequence (P35462 whole entry, looked up): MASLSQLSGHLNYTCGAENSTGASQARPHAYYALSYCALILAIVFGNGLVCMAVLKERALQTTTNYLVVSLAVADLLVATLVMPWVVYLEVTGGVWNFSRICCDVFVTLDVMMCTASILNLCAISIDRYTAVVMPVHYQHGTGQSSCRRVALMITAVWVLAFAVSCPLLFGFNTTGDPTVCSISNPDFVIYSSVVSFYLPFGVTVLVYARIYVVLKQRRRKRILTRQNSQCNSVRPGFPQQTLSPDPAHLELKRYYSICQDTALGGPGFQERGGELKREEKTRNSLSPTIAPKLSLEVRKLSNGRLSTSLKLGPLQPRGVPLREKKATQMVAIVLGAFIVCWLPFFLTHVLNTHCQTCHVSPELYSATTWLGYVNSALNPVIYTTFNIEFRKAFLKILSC
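Agonist-mode cell screen: cells plated at 1500/well and incubated overnight at 37 °C, then exposed to library compounds for 90 min at 37 °C. Detection reagent was added for 30–60 min at room temperature, and luminescence was read.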
D3 antag: D3 dopamine receptor (human) antagonism | D3R cells, DiscoveRx beta-arrestin luminescence, antagonist mode; hits give low values | max response, negative = inhibition, % | 360,000 compounds, 2.5% hits; in the data active means max response below about -50%; inconclusive means no clear call, values can overlap the other calls; further: on the % scale 0 is the no-effect control and ±100 the full control effect
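Cells expressing the human receptor were seeded at 1500 cells/well, incubated overnight at 37 degrees C in 5% CO2, then exposed to library compounds with dopamine controls for 90 minutes at 37 degrees C before luminescent detection.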
SW480 rereplic: DNA re-replication induction in SW480 cells; SW480 DNA re-replication, Hoechst DNA content imaging, 48 h; Potency, µM (top dose mostly 46.1 µM), without a hit: at the top dose re-replication activation, actives largely listed as activators; 340,000 compounds, 1.8% hits; AID 624297; further: potency means the concentration at half of the fitted maximal effect; % of control where 0% means no effect; nearly all actives have a fitted effect of over 55% in size
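DNA re-replication was detected as more nuclei of elevated Hoechst intensity after 48 hr exposure to compound (23 nL pinned per well of 250 cells).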
MCF10A rereplic: DNA re-replication induction in MCF 10a cells | Potency, µM (top dose mostly 46.1 µM), for inactives: top-dose activity, positive = re-replication, usual class: activators | MCF 10A DNA re-replication, Hoechst nuclear intensity, 48 h | 350,000 compounds, 2.9% hits; further: potency means the concentration at half of the fitted maximal effect; % of control where 0% means no effect; nearly all actives have a fitted effect of over 50% in size
KB-3-1 tox: KB-3-1 parental cell cytotoxicity; KB-3-1 viability, CellTiter-Glo ATP luminescence, 72 h; Potency, µM (top dose mostly 46.1 µM), most hits filed as cytotoxic; 400,000 compounds, 1.4% hits; AID 1347075; further: potency means the concentration at half of the fitted maximal effect; on the % scale 0 is the no-effect control and ±100 the full control effect; nearly all actives have a fitted effect of over 60% in size
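Luminescent ATP read-out (CellTiter-Glo) measures survival of drug-naive KB-3-1 cells after 72 h compound exposure at 37 °C. Titration series was screened from lowest to highest concentration, with DMSO vehicle plates as background controls.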
* hit, by the source's call; i = inactive; ? = inconclusive; nt = no result given; [ ] = another dose, or the depositor's remark. Unless noted, the call rests on the fitted dose curve; in most records, active means well fitted curve in the direction sought with a large enough effect; inconclusive means small, poorly fitted or top-dose-only effect, or another doubt; inactive means no such curve, though single readings can be large; an effect the other way counts as inactive or inconclusive.

SMILES	KB-V1 MDR tox	DRD3 agonist	D3 antag	SW480 rereplic	MCF10A rereplic	KB-3-1 tox
Nc1nonc1-n1nnc(C(=O)N/N=C/c2ccc(OCc3ccccc3)cc2)c1COc1ccc(F)cc1	i	4.1	5.2	0.4%	11.1%	i
Cc1ccc(-n2c(=O)c3c(c4cc(C)ccc4n3C)n(CC(=O)NCc3ccccc3)c2=O)cc1	i	-4.2	nt	nt	nt	i
COc1ccc2oc(=O)cc(CN3CCN(Cc4ccccc4)CC3)c2c1	i	-45.3	-54.0*	nt	nt	i
COc1ccc(C2NCCc3c2[nH]c2ccccc32)cc1COc1ccc(F)cc1 (centres undefined)	?	-9.6	-6.2	?	18.4µM*	?
CC(C)CC1(C(=O)NCc2cc(F)cc(C(F)(F)F)c2)C=CCN1C(=O)c1ccccc1 (centres undefined)	i	2.8	-28.4	8.1%	1.46µM*	i
Cc1csc(NC(=O)Nc2cccc(Cl)c2)n1	i	-2.1	21.7	0.7%	-0.1%	i
c1ccc(-c2nnc(CSc3nc4ccccc4[nH]3)o2)cc1	13µM*	0.8	-13.1	-0.4%	15.4%	i
COc1cc(/C=C/C2=NNC(=O)CC2)cc(OC)c1OC	?	-6.0	4.4	1.6%	3.8%	0.517µM*
COc1ccc(C(=O)/C=C/Sc2nc3ccccc3o2)cc1	?	-17.0	-104.7*	?	22.1%	?
C=CCc1ccc(OCC(O)CN2CCN(c3ccccc3)CC2)c(OC)c1 (centres undefined)	i	37.6*	?	13.9%	0.9%	i
CCCN1CCN(CC2=C(C(=O)OCC)C(c3ccc(Cl)cc3)NC(=O)N2)CC1 (centres undefined)	i	-18.9	nt	nt	nt	i
COC(=O)c1ccc(NC(=O)c2cc3cc4ccc(OC)c(Cl)c4nc3s2)cc1	i	-9.1	nt	nt	nt	i
c1ccc(CCCCN2CCN=C2Nc2ccccc2)cc1	i	-31.6	4.2	-16.8%	10.1%	i
O=C(O)c1ccc(-c2nc(-c3ccccc3)c(-c3ccccc3)[nH]2)cc1	?	-0.7	-17.8	-6.9%	16.4µM*	i
CC(C(=O)NCC(=O)Nc1ccc(F)c(F)c1F)N1CCN(Cc2ccc(C#N)cc2)CC1 (centres undefined)	13µM*	3.9	-2.0	3.6%	3.5%	i
CSc1ccc(Cn2c(C)c(C(=O)NCc3ccc(C(C)C)cc3)sc2=O)cc1	16.4µM*	9.6	4.9	nt	nt	18.4µM*
CCOc1ccc(N2CC(NC(=O)C(=O)c3c[nH]c4ccccc34)CC2=O)cc1 (centres undefined)	nt	19.5	nt	nt	nt	nt
CCc1cc(C(=O)NCC(c2ccco2)N2CCCCC2)sc1C (centres undefined)	i	-8.6	-59.4*	2.1%	15.4%	i
Cc1ccc(S(=O)(=O)N(C)Cc2ccc(C(=O)N/N=C3\CC(=O)CC(C)(C)C3)cc2)cc1	i	5.1	7.2	-4.8%	?	i
CCSc1nc2n(n1)C(c1ccc(C(=O)O)cc1)C(C(=O)Nc1ccccc1C)=C(C)N2 (centres undefined)	?	3.6	nt	nt	nt	i
CC(=O)N1CCN(CC(=O)Nc2ccc(Cl)c(S(=O)(=O)N(C)C)c2)CC1	i	2.8	10.9	1.7%	-2.1%	i
Cc1ccc2c(c1)sc(-c1ccc(N(C)C)cc1)[n+]2C	i	4.5	6.1	13µM*	11.6µM*	1.84µM*
CCOC(=O)N1CCN(CC(O)COc2ccc(OC)cc2C(C)(C)C)CC1 (centres undefined)	3.66µM*	-4.8	4.6	-2.5%	23.6%	i
Cc1nnc(SCCCN2C(=O)c3ccccc3C2=O)o1	i	-4.1	-10.7	-2.3%	-1.0%	i
Cn1c(=O)c2c(nc(CN3CCc4ccccc4C3)n2Cc2ccc(F)cc2)n(C)c1=O	9.2µM*	1.8	11.0	?	10.6%	i
CCCCNc1c(-c2ccc(-c3ccc(C(C)=O)cc3)c(OC)c2)nc2cc(C)ccn12	?	-19.6	39.0	?	?	?
Cc1cc(C(=O)Nc2nc3ccc(Cl)cc3s2)nn1C	?	-6.5	-16.4	6.51µM*	0.0%	i
